Bounds are passed on as bounds.
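Further: kd values determined as follow-up on hits from a single-replicate KINOMEscan panel screen.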

For one test, the system named is CSNK2A2.
As a reminder, the Kd is the constant that tells how readily two partners part at equilibrium. Read a high Kd as a looser complex. Molecule `Fc1cc(Cl)ccc1Nc1ccnc2cc(-c3ccc(CN4CCCCC4)o3)ccc12` [GW560116] gave a Kd of over 10000 nM.
Still for that read-out and setting: next, `Clc1cc(Cl)cc(Nc2ccnc(Nc3cc(Cl)cc(Cl)c3)n2)c1` [GSK175726]: over 10000 nM; `COc1ccccc1CNC(=O)c1cc(C(=O)c2ccccc2C)c[nH]1` [GSK364507]: 5100 nM; `COc1cc2ncnc(Nc3ccc4nc(-c5ccccc5)[nH]c4c3)c2cc1OC.Cl` [GW282450]: over 10000 nM.
On the same count and under the same terms, next, `Nc1ncnc2[nH]c(-c3ccccc3)nc12` [AH5015]: 1100 nM; `Cc1cccc(-c2nc(Nc3ccc4[nH]ncc4c3)c3ccccc3n2)n1` [GW857175]: 42 nM.

For another test, the system named is DDR1.
`Cc1ccc(NC(=O)Nc2cccc(Cl)c2)cc1-c1ccc(C(=O)Nc2ccncc2)cc1` [GSK1398468] came in with a Kd of 76 nM.
For the molecule `COC(=O)c1c(-c2ccccc2)c2cc(OC)ccc2c(=O)n1Cc1ccccc1`, binding was put at a Kd of 280 nM.
The same measure, in the same setting: next, `Cc1cccc(-c2nc(-c3ccc(S(C)(=O)=O)cc3)sc2-c2ccnc(NCCc3ccccc3)c2)c1`: 230 nM; `COC(=O)c1c(-c2ccccc2)c2cc(C(=O)O)ccc2c(=O)n1Cc1ccccc1`: 160 nM; `CC(=O)Nc1nc2cnc(Nc3cc(NC(=O)c4cccc(CCC#N)c4)ccc3C)nc2s1`: over 10000 nM.
`O=C(Nc1ccccc1)Nc1cccc(Oc2ccc3nccn3n2)c1` had a Kd of 24 nM. That is a double-digit nanomolar value.
The same measure, in the same setting: for `Cl.O=C(Nc1cccc(-c2nn3ncccc3c2-c2ccnc(Nc3cccnc3)n2)c1)c1c(F)cccc1F` [GSK312879] the value was 140 nM.
`Cc1ccc(NC(=O)Nc2cc(C(C)(C)C)nn2-c2ccccc2)cc1` [GSK1014915] came in with a Kd of 1300 nM. This Kd is about 9.3-fold higher than that of the molecule before.

These data come from article PMC5540273 (PLoS ONE, 2017).
